Results with a measured potency or affinity are listed apart. Results filed as inconclusive are left out. Active and inactive are the calls of the source.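 The calls were made as follows: active = raises choline transporter activity at one or more tested doses and gives a fitted dose-response curve; inconclusive = no clear call, values can overlap the other calls; inactive = no choline transporter activation at any dose, or no curve.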
Target: High affinity choline transporter 1 (Homo sapiens) (UniProt Q9GZV3)
Sequence (Q9GZV3 whole entry, looked up): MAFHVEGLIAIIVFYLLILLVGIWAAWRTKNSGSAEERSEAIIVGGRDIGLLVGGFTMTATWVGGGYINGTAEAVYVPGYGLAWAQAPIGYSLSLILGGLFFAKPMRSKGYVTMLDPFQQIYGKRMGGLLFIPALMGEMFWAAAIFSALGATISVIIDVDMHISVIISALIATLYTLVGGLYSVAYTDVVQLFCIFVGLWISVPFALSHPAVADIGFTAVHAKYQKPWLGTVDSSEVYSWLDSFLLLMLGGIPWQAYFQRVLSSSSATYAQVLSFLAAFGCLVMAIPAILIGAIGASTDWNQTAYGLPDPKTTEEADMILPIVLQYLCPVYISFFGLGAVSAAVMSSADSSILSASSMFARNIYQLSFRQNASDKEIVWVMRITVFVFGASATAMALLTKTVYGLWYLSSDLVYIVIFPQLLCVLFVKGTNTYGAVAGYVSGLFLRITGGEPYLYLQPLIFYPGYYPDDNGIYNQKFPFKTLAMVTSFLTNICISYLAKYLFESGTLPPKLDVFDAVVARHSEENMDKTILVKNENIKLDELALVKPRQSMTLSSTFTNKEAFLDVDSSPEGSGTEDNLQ
Experiment: human choline transporter potentiators, potency – cell-based, 10-point CRC, membrane potential dye, dose response (AID 602376)
Details: HEK293-CHT, choline-induced membrane potential dye, cells express CHT LV-AA mutant; series mostly up to 67 µM

outcome, inactive:
COc1ccc(-c2c3c(=O)n(C)c(=O)n(C)c3cn2C2CCCCC2)cc1, Cc1cccc2cc3c(N)c(C(=O)N4CCc5ccccc54)sc3nc12, Nc1sc(-c2ccccc2)n[n+]1Cc1cccc2cccnc12, CCc1ccc(NC(=O)CSc2nc3ccccc3c(=O)n2CCCN2CCC(C)CC2)cc1, O=C(NCC(c1ccco1)N1CCc2ccccc2C1)c1cccc(F)c1 (centres undefined), CCCC12CN(C(=O)c3ccc([N+](=O)[O-])cc3)CC(C)(CN(C(=O)c3ccc([N+](=O)[O-])cc3)C1)C2=O, CC(C)CCNC(=O)/C=C/c1ccc(Br)cc1, COc1cccc(C(c2nnnn2Cc2ccco2)N2CCN(c3cccc(C)c3C)CC2)c1OC (centres undefined), CCC(=O)N(CCC(c1ccc(C)cc1)c1ccco1)Cc1ccco1 (centres undefined), CC(C)CCC(CCNCc1ccccn1)c1ccc(Cl)cc1 (centres undefined), CCc1cccc(C)c1NC(=O)CN(C)Cc1ccc(Br)cc1, Cc1ccc(-c2c(C(=O)N(C)Cc3ccccc3)oc(=O)c3ccccc23)cc1, CCCCn1c(=N)n(CC(O)COc2ccccc2)c2ccccc21 (centres undefined), C=C1CCN(Cc2ccccc2)S(=O)(=O)c2ccccc21, COc1ccc(CN2CCC(N(CCc3ccccc3)Cc3ccccc3)CC2)c(OC)c1, O=C(Nc1cccc(Cl)c1N1CCOCC1)c1cc([N+](=O)[O-])ccc1N1CCOCC1, Cc1noc(C)c1CSc1nc2ccccc2c(=O)n1-c1ccccc1, Cc1nnc(N2CCC(C(=O)N3CCCCC3)CC2)c2nn(-c3ccc(Cl)cc3)c(C)c12, COc1ccc(-c2cc(C(=O)NNC(=O)c3csc(N4CCOCC4)n3)c3ccccc3n2)cc1OC, COc1ccc(N2CCN(c3oc(COc4ccccc4)nc3C#N)CC2)cc1, COC(=O)CNC(c1ccccc1)c1cc(C)ccc1NC(=O)c1cccc(Cl)c1 (centres undefined), CCOc1cc(NC(=O)c2ccco2)c(OCC)cc1NC(=O)c1ccco1, COc1cccc(-c2cn(C[C@H]3CC[C@@H]([C@@H]4CC[C@H](Cn5cc(-c6cccc(OC)c6)nn5)O4)O3)nn2)c1, Cc1cc(N2CCN(Cc3cn(C)nc3-c3ccccc3F)CC2)cc(C)n1, CCn1cc(C(=O)OCC(=O)OC2CC(C)CCC2C(C)C)c(=O)c2ccc(C)nc21 (centres undefined), CCc1cccc(OCCn2nc(C(=O)O)c3ccccc3c2=O)c1, CC1(C)Cc2c(sc3nc4n(c(=N)c23)CCC4)CO1, O=C(COc1ccccc1)NCC(c1ccco1)N1CCN(c2ccccc2)CC1 (centres undefined), COC(=O)c1sc(NC(=O)C(C)c2ccccc2)nc1C (centres undefined), Clc1ccc(CN2C3=NCCN3c3ccccc32)cc1Cl, Cn1c(=O)c2c(nc(CN3CCCCC3)n2CCc2ccccc2)n(C)c1=O, CCCCn1c(N)c(N(CCC(C)C)C(=O)c2ccc(COc3ccccc3)o2)c(=O)[nH]c1=O, CCc1ccc(C(O)(CNCc2ccccc2)c2ccccc2)cc1 (centres undefined), Cc1ccccc1SCC(=O)Nc1cc(C(F)(F)F)ccc1N1CCOCC1, COc1cc(-c2noc(C)c2C#Cc2ccccn2)cc(OC)c1OC, COC(=O)C1=C(C)N(Cc2ccccc2)C(=NCC(C)C)N[C@H]1c1ccccc1, O=C1CCCCCCCCCC/C(=N\O)CCCO1, CCCC(=O)N1c2ccccc2C(=C2SC(C(=O)OC)=C(C(=O)OC)S2)C(=S)C1(C)C, Cc1cccc2c(=O)cc(C)n(CC(=O)N3CCOCC3)c12
